Screening results as filed in PubChem.
Only some compounds are listed: those with a hit (about 12% of all), similar ones and a draw of the others.
G9a inh = qHTS Assay for Inhibitors of Histone Lysine Methyltransferase G9a. Histone-lysine N-methyltransferase EHMT2 (Homo sapiens), Q96KQ7. G9a H3K9 monomethylation, AlphaScreen, 2 h. Potency, µM (series often up to 102 µM), without a hit: top-dose activity, negative = inhibition, hits mostly inhibitors. 350,000 compounds, 8.8% hits. AID 504332, 2011; note: % is set by controls: 0 for no effect and ±100 for the full control effect; nearly all actives have a fitted effect of over 75% in size
Target sequence (Q96KQ7 913-1193 limits assumed): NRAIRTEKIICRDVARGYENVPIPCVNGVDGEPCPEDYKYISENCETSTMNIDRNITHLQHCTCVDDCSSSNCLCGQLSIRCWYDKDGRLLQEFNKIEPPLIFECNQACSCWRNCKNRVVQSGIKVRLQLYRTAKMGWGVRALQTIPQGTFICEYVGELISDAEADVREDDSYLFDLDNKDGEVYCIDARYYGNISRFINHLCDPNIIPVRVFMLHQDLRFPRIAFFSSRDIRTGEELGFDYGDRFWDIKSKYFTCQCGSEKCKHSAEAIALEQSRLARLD
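Methyltransferase reactions run at room temperature for 2 h (20 nM enzyme, 500 nM biotin-H3K9 peptide, 20 uM SAM) after a 15 min compound preincubation; product detected by AlphaScreen beads and anti-H3K9me1 antibody.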
HP1b chromo inh = HTS for Inhibitors of HP1-beta Chromodomain Interactions with Methylated Histone Tails. Chromobox protein homolog 1 (Homo sapiens), P83916. AlphaScreen HP1-beta / biotin-H3K9me3 peptide binding. Potency, µM (series often up to 114 µM), for the others: at the highest dose activity change, negative = inhibition, actives largely listed as inhibitors. 390,000 compounds, 0.56% hits; note: nearly all actives have a fitted effect of over 70% in size
Target sequence (P83916 whole entry, looked up): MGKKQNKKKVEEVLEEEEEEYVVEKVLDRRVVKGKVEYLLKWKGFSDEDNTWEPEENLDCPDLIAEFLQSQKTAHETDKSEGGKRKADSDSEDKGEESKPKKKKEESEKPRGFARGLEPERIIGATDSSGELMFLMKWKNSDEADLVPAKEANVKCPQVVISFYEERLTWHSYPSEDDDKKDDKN
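Compound inhibition of the preformed complex between 50 nM HP1-beta and 50 nM biotinylated H3K9me3 peptide was read by AlphaScreen. Buffer was PBS pH 7.4 with 0.01% Tween-20. Incubations ran 30 min at room temperature, with 10 ug/mL donor/acceptor beads.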
BAZ2B inh = qHTS Assay for Inhibitors of BAZ2B | Potency, µM (highest dose often 114 µM), for inactives: top-dose activity change, negative = inhibition, hits mostly inhibitors | 360,000 compounds, 4.4% hits | Bromodomain adjacent to zinc finger domain protein 2B (Homo sapiens), Q9UIF8 | AlphaScreen BAZ2B-H3K14Ac peptide displacement; note: % is set by controls: 0 for no effect and ±100 for the full control effect; nearly all actives have a fitted effect of over 60% in size
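AlphaScreen displacement: compounds (up to 110uM) incubated 30 min at room temperature with a preformed 50 nM BAZ2B/50 nM biotinylated H3K14Ac peptide complex in PBS pH 7.4 with Tween-20. Donor and acceptor beads at 10 ug/mL final added, 20 min light-protected before reading.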
Sfp inh = qHTS Assay for Inhibitors of Bacillus subtilis Sfp phosphopantetheinyl transferase (PPTase). 4'-phosphopantetheinyl transferase ffp (Bacillus subtilis), Q9F4F7. Biochemical Sfp PPTase activity, qHTS. Potency, µM, for the others: largest response in the series, negative = inhibition, hits mostly inhibitors. 310,000 compounds, 3.5% hits. AID 1490, 2009;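 note: the enzyme is Sfp with the accession as filed and its product quenches rhodamine fluorescence; 0% = enzyme reaction without inhibitor and -100% = no enzyme wells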
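With Hepes-Na pH 7.6 buffer containing 10 mM MgCl2, Sfp (15 nM) modified BHQ-2-YbbR (12.5 uM) using rhodamine-CoA (5 uM). Two reads 30 minutes apart at 525/598 nm yielded each well's rate.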
JMJD2A Tudor inh = qHTS Assay for Inhibitors of JMJD2A-Tudor Domain | Potency, µM (highest dose often 114 µM), inactives show top-dose activity change, negative = inhibition, usual class: inhibitors | AID 504339, 2011 | 390,000 compounds, 4.4% hits | AlphaScreen JMJD2A-Tudor / H3K4me3 peptide binding; note: % is set by controls: 0 for no effect and ±100 for the full control effect; nearly all actives have a fitted effect of over 50% in size
L3MBTL1 inh = qHTS Assay for the Inhibitors of L3MBTL1. Lethal(3)malignant brain tumor-like protein 1 (Homo sapiens), Q9Y468. AlphaScreen L3MBTL1–H3K9me1 peptide binding. Potency, µM (titrated, usually from 57.1 µM), without a hit: at the top dose activity, negative = inhibition, most hits filed as inhibitors. 230,000 compounds, 0.66% hits. AID 485360, 2010; note: % is set by controls: 0 for no effect and ±100 for the full control effect; nearly all actives have a fitted effect of over 60% in size
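Displacement of a biotinylated histone H3(1-15) peptide monomethylated at Lys9 (75 nM) from L3MBTL1 (50 nM) was measured by AlphaScreen after a 30 min room-temperature compound incubation; cefsulodin titration served as intraplate control.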
* hit, by the source's call; u = inconclusive; x = no result shown; ! = not confirmed by another sample; [ ] = dose if it differs, or a comment. Calls come from the whole dose curve; as a rule, active = well fitted curve in the direction sought with a large enough effect; inconclusive = small, poorly fitted or top-dose-only effect, or another doubt; inactive = no such curve, though single readings can be large; an effect the other way counts as inactive or inconclusive. Potency is the fitted concentration of half-maximal effect.

SMILES | G9a inh | HP1b chromo inh | BAZ2B inh | Sfp inh | JMJD2A Tudor inh | L3MBTL1 inh
CC(Sc1cnc2ccccc2n1)C(=O)O (stereo unspecified) | u | 36% | 0% | -3% | 2% | x
Cc1nc2nc(SCc3ccc([N+](=O)[O-])cc3)[nH]c2cc1Br | -27% | 34% | -8% | -11% | -10% | 3%
COc1ccc(C(c2nnnn2Cc2ccc(F)cc2)N2CCN(c3ccccc3)CC2)cc1 (stereo unspecified) | -2% | 11% | -8% | 7% | -24% | -6%
COc1ccc(C(NC(C)=O)c2cc(Cl)c3cccnc3c2O)cc1OC (stereo unspecified) | 9% | 30% | 28µM* | -20% | 56µM* | -5%
CCCCCn1c(NCc2ccccc2OC)nc2ccccc21 | -11%[59 µM] | 32% | -19% | x | -24% | x
COc1ccc(CCn2nnnc2C2(c3ccc(C)cc3)CC2)cc1 | -5%[59 µM] | x | x | x | x | x
CCOC(=O)c1oc2c(c1C)-c1nn(Cc3ccc(Cl)cc3)cc1CC2 | -2%[59 µM] | 48% | -3% | x | -6% | x
Cc1nc2cc(C(=O)O)ccc2n1C1CCCCC1 | 19%[59 µM] | 22% | -3% | 13% | -18% | u
COc1cc2c(cc1OC)C1=C(C#N)COCN1CC2 | 14µM* | -6% | u | -20% | -2%[11.4 µM] | -5%
O=C(CSc1cccc[n+]1[O-])Nc1ccc2c(c1)OCO2 | 50µM* | 48% | -12% | -3% | -6% | 4%
Cc1ccc(OCC(O)CN2CC3(C)CC2CC(C)(C)C3)cc1 (stereo unspecified) | 20µM* | u | u | -26% | 1.1µM* | 8%
Cc1cc(=O)[nH]c(N2CCc3ccccc3C2)n1 | 17%[2.33 µM] | 16% | 11% | 8% | -11% | x
COc1ccc(C(=O)N2CCC(C(=O)N3CCN(Cc4ccccc4)CC3)CC2)cc1 | 34% | 9% | -11% | 1% | -12% | x
COc1ccc(-n2ccnc(SCC(=O)NCc3ccc(C)cc3)c2=O)cc1Cl | u | 16% | -1% | x | -24% | 6%
c1ccc(Cc2nn3c(Cn4nnc5ccccc54)nnc3s2)cc1 | 8.9µM* | -41% | -1% | 35µM* | -29% | 2%
CC1(C)CC(=O)C(N=Nc2ccc(Cl)cc2)=C(O)C1 | 6% | 23% | 2% | -6% | -5% | -4%
CCN(CC)C(=O)Oc1c(Cl)cc(Cl)c2cccnc12 | x | 44% | 1% | 8% | -6% | 10%
Cc1nc(CC(=O)Nc2ccc(N(C)C)cc2)cs1 | 14µM* | 13% | u | x | u | x
CC(C)C[C@@H](CNCC(=O)[C@H](CC(C)C)NC(=O)c1[nH]cnc1C(=O)N[C@H](CN)CC(C)C)NC(=O)c1nc[nH]c1C(=O)N[C@@H](CC(=O)O)C(=O)O | x | 38% | x | x | 79µM* | x
CCCCn1c(-c2ccco2)n[nH]c1=S | 5µM* | u | -4% | -69% | 3.2µM* | -16%
C[C@H](NC(=O)[C@@H]1Cc2ccccc2CN1)C(=O)Nc1ccc2c(c1)OCCO2 | 16%[0.0925 µM] | 21% | -9% | -3% | -16% | x
C=CCn1c(=O)c2c(nc(-c3ccccc3)n2C)n(C)c1=O | 33%[59 µM] | x | x | 14% | x | x
COc1nc(/C(N)=N/O)nc(N2CCCCC2)n1 | u | 66% | u | 79µM* | u | -2%
O=C(Nc1ccc(S(=O)(=O)Nc2nccs2)cc1)c1nn(-c2ccc(F)cc2)ccc1=O | u | -15% | 25µM* | 5% | 56µM* | x
Cc1csc(=O)n1CCC(=O)OCC(=O)NNC(=O)c1ccc(Cl)cc1 | 45µM* | 17% | -1% | x | -14% | -5%
SMILES | G9a inh | HP1b chromo inh | BAZ2B inh | Sfp inh | JMJD2A Tudor inh | L3MBTL1 inh
Cc1nc2c(O)cccc2cc1CO | 10µM* | 6% | -37% | 71µM* | 4.5µM* | -8%
Cc1cccc(N(CC(=O)NCCSCc2cccc(Cl)c2)S(=O)(=O)c2ccccc2)c1C | 4%[59 µM] | 15% | 7% | x | -12% | x
CC(=O)Nc1ccc(OCc2cccc(-c3nc4ccccc4c(=O)n3Cc3ccco3)c2)cc1 | x | x | x | x | 56µM* | x
CCN(CCNC(=O)c1ccc(C#N)cc1)c1cccc(C)c1 | 13µM* | -13% | -24% | 15% | -31% | x
O=C(Nc1nc2ccccc2c(=O)s1)c1ccc(F)cc1Cl | 71µM* | 17% | 6% | -13% | -13% | x
O=C(O)/C=C/c1ccc(O)cc1 | x | 38% | x | x | -14% | x
CC1(C)CC(=O)C2=C(C1)Nc1ccccc1NC2c1ccc(F)cc1 (stereo unspecified) | 13% | 23% | -5% | 3% | -18% | -7%
O=C(C1=C(O)C(=O)N(CC2CCCO2)C1c1ccccc1)c1ccco1 (stereo unspecified) | 45µM* | -13% | -2% | 18% | -16% | x
CCc1cccc2c1NC(=O)C21N2CCCC2C(C(=O)c2ccc3ccccc3c2)C12C(=O)Nc1ccccc12 (stereo unspecified) | u | u | u | 23% | u | -2%
O=C(NCc1ccccc1)c1ccc(NC(=O)C2CCCO2)cc1 (stereo unspecified) | 20µM* | 36% | -31% | 18% | -6% | x
CCc1nnc(NC(=O)c2nc(S(=O)(=O)Cc3ccc(C)cc3)ncc2Cl)s1 | 45µM*! | -15%[57 µM] | u | -18% | 14µM*! | x
CC(=O)c1c(C)[nH]c(C(=O)N2CCCCCC2)c1C | 35%[0.501 µM] | u | 50µM* | 5% | -35%[11.4 µM] | -7%
COc1cccc(CNC(=O)C2CCN(Cc3cc4ccccc4n3Cc3ccccc3)CC2)c1OC | -30%[59 µM] | 25% | -23% | x | -14% | x
Cc1cc2c(s1)c1cnn(Cc3ccc(C(C)C)cc3)c(=O)c1n2C | x | x | x | x | -3% | x
CC(=O)N(c1ccc2oc(=O)sc2c1)S(=O)(=O)c1ccccc1 | 25µM* | 5% | u | 8.9µM* | -2%[11.4 µM] | 0%
Cc1cccc2cc3c(N)c(C(=O)Nc4ccc(N5CCOCC5)cc4)sc3nc12 | u | -6% | -36% | u | -34% | -6%
